Shown are actives, neighbours in structure and some others; about 3% of the full set was active somewhere.
SARS PLpro yeast: qHTS of Yeast-based Assay for SARS-CoV PLP. S. cerevisiae expressing SARS-CoV PLpro, growth rescue. Potency, µM (titrated, usually from 32.9 µM), without a hit: at the highest dose activity, positive = growth rescue, most hits filed as activators. hit rate 0.19% among 330,000. AID 485353, 2010; calls by dose curve; note: 0% is about no effect; nearly all actives have a fitted effect of over 55% in size
Sm TGR block: qHTS Assay for the Inhibitors of Schistosoma Mansoni Peroxiredoxins; Schistosoma mansoni thioredoxin glutathione reductase (TGR), Q962Y6; purified TGR, DTNB reduction, TNB absorbance 405 nm; Potency, µM (doses to about 114 µM), inactives show top-dose activity change, negative = inhibition, usual class: inhibitors; hit rate 3% among 360,000; active = well fitted inhibition curve with a large enough effect; inconclusive = small, poorly fitted or top-dose-only effect; inactive = no such curve, though single readings can be large or run the other way; note: % is set by controls: 0 for no effect and ±100 for the full control effect; nearly all actives have a fitted effect of over 60% in size
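TGR 20 nM + NADPH 100 uM (dispensed conc.), cpd preinc 15 min RT; start with NADPH (500 uM addition) then DTNB (15 mM addition). Kinetic TNB absorbance, 405 nm filter. Four-parameter Hill fit across titration.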
* marks the source's active call; other numbers are inactive results; ? = inconclusive; . = no result given. Potency is the fitted concentration of half-maximal effect.

SMILES	SARS PLpro yeast	Sm TGR block
COc1ccc(CCNC(=O)c2nn(-c3ccc(C)cc3)c(=O)c3c2c2ccccc2n3C)cc1OC	.	6%
CCS(=O)(=O)c1nc(S(=O)(=O)c2ccc(Cl)cc2)c(N2CCOCC2)s1	0%	22µM*
C=CCN1C(=O)/C(=C\c2ccco2)C(C(=O)OC)=C1C	7%	40µM*
O=C(C1=C[C@H](c2ccc(Br)cc2)C[C@H](OCCCCO)O1)N1CCN(Cc2ccccc2)CC1	0%	35µM*
COC(=O)[C@]1(Cc2ccccc2)N[C@H](c2ccc(-c3ccc(F)cc3)cc2)[C@@H]2C(=O)N(C)C(=O)[C@@H]21	-2%	?
COc1cc(Cl)c(C)cc1NC(=O)Cn1ncc2c(=O)oc3ccccc3c21	.	-2%
CCOC(=O)C(N)CSC1CC(=O)N(c2ccc(OCC)cc2)C1=O (centres undefined)	-22%	45µM*
Cc1cc(N2CCC(C)CC2)nc2ccc(NC(=O)/C=C/c3cccc(Cl)c3)cc12	.	1%
O=S(=O)(/N=C(\Sc1ccc(Cl)cc1)c1ccccc1)c1ccccc1	5%	25µM*
CCNc1oc(-c2ccccc2F)nc1S(=O)(=O)c1ccccc1	0%	40µM*
Cc1cc(S(=O)(=O)n2ccnc2C(C)C)cc([N+](=O)[O-])c1C	.	2%
COc1ccc(C(=O)NNC2=CC(=O)CC(C)(C)C2)cc1	-2%	?
Fc1ccc(Br)cc1C1C=C(c2ccc(Br)s2)Nc2ncnn21 (centres undefined)	-5%	1.3µM*
Cc1ccccc1C1=CCN(c2ncc(NC(=O)c3ccc(Cl)cc3)cc2C(=O)O)CC1	.	40µM*
COC(=O)c1c(NC(=O)C(Cl)Cl)sc2c1C(C(=O)OC)CC2 (centres undefined)	0%	2%
O=C(Nc1cccc(C(F)(F)F)c1)c1cccnn1	-4%	89µM*
COC(=O)c1ccc(CSc2nnc(SCc3ccc(C(=O)OC)o3)s2)o1	-1%	?
C/C(=N\Nc1cccc2cccnc12)c1ccccn1	-2%	1%
COC(=O)c1ccc(Nc2ccc3nonc3c2[N+](=O)[O-])cc1	2%	-10%
Cc1cc2oc(C(=O)Nc3ccc(S(=O)(=O)N(C)Cc4ccccc4)cc3)cc(=O)c2cc1C	.	-1%
NS(=O)(=O)c1ccc(N=Nc2c(O)[nH]c(=S)[nH]c2=O)cc1	0%	-7%
Cc1cc(C)c2nc(NNC(=O)c3ccc(S(=O)(=O)N4CCCCC4)cc3)sc2c1	?	-5%
Cc1cc(C)nc(SCc2ccc(C(=O)N/N=C/c3ccc(C(=O)O)cc3)cc2)n1	-5%	8%
Cc1ccc(OCc2nc(-c3ccc(C(=O)N4CCN(c5cc(Cl)ccc5C)CC4)cc3)oc2C)cc1	.	6%
COc1cc(C2CC(=O)Nc3c2c(=O)[nH]c2nc4ccccc4n32)ccc1O (centres undefined)	.	1%
SMILES	SARS PLpro yeast	Sm TGR block
Cc1c(NC(=O)OCCNC(=O)Nc2ccccc2)sc(=S)n1C	3%	-26%
O=S1(=O)c2ccccc2C(CCO)N1Cc1ccccc1 (centres undefined)	1%	28µM*
COCCCNC(=O)c1ccc(-c2nc(CS(=O)(=O)c3ccc(C)cc3)c(C)o2)cc1	.	25µM*
COc1cc(C2CC(=O)Nc3c2c(C)nn3-c2nncc(-c3ccccc3)n2)cc(OC)c1OC (centres undefined)	.	-3%
Cc1nc2ccn(Cc3ccco3)c(=O)c2cc1C(=O)N1CCN(c2ccccc2F)CC1	.	-1%
Cc1c(N=C2C=C(Br)C(=O)C(Br)=C2)c(=O)n(-c2ccccc2)n1C	-2%	2.8µM*
C=CCC1(CC=C)CCCN1C(=O)CC1C(=O)NCCN1Cc1cccc(OC)c1 (centres undefined)	0%	?
COc1ccccc1CNC(=O)c1oc2ccc(S(=O)(=O)N3CCCCC3)cc2c1C	.	6%
CCC(C(=O)Nc1ccccc1C(=O)OC)n1nc(C)c2c(C)n(-c3ccc(C)cc3)nc2c1=O (centres undefined)	.	6%
CCOc1ccc(S(=O)(=O)N2CCC(N3CCN(Cc4ccc(F)cc4)C(=O)C3=O)CC2)cc1	.	8%
O=C(O)c1cccc(Cn2c(Cl)c(/C=N/NC(=O)c3cc4ccccc4cc3O)sc2=O)c1	1%	32µM*
COc1ccc(C2NC(Cc3ccccc3)(C(=O)O)C3C(=O)N(c4ccccc4OC)C(=O)C23)cc1 (centres undefined)	-1%	22µM*
